Screening results as filed in PubChem.
Sampled rows, rich in hits. Any-hit rate of the full collection: about 2.3%.
CHO-K1 Ca PAM: counter-screen for M1 PAMs: effect in parental CHO-K1 cells. ATP EC20, Fluo-8 calcium fluorescence; 0% at ATP EC20, 100% at ATP max. activation, % at 3 µM. hit rate 0.02% among 360,000;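 active = activation above the run cutoff, the mean activation of all test compounds plus 3 SD, cut at about 40% in these data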;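 also: peak over basal fluorescence ratio in a 140 s read after ATP addition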
CHRM1 antagonist: blocks human M1 muscarinic receptor; hit rate 1.3% among 360,000; P11229; inhibition, % at 3 µM; CHO-K1 hM1, Fluo-8 calcium fluorescence, ACh EC80 antagonist; AID 588852;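 active = percent inhibition above its own plate's cutoff, namely the mean of that plate's compound wells plus 3 SD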;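 also: peak over basal fluorescence ratio during 140 s after agonist addition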
Target sequence (P11229 whole entry, looked up): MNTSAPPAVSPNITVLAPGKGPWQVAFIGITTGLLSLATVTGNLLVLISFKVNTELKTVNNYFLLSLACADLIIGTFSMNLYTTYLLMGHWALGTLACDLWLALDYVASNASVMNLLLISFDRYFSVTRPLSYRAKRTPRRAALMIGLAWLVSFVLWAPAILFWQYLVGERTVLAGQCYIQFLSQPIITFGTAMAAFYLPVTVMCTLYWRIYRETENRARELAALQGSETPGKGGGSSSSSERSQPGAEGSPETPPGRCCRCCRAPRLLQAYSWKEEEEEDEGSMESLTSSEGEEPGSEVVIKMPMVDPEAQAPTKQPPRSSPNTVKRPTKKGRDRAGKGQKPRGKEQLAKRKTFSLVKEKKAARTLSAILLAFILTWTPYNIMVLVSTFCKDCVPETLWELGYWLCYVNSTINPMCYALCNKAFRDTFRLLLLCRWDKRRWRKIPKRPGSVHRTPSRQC
CHO-K1 Ca ag: counter-screen for M1 agonists: effect in parental CHO-K1 cells; Fluo-8 calcium fluorescence; scaled to maximal ATP response, vehicle zero; activation, % at 3 µM; AID 602248; hit rate 0.48% among 360,000; in the data active = activation above about 15%;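 also: untransfected CHO-K1 host cells lacking M1 receptor as counterscreen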
CHO-K1 Ca antag: nonselective inhibitor or artifact in parental CHO-K1 cells. ATP-induced calcium, Fluo-8 fluorescence. inhibition, % at 3 µM. hit rate 0.6% among 360,000. AID 602250;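 active = inhibition above a per-plate cutoff, the plate's mean sample inhibition plus 3 SD, cut at about 24% in these data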
M1 ag: agonists of human M1 muscarinic receptor | P11229 | CHO-K1 hM1, Fluo-8 calcium fluorescence, agonist mode; 0% DMSO, 100% acetylcholine EC100 | activation, % at 3 µM | hit rate 0.33% among 360,000 | AID 588814;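 active = activation above the run's mean compound activation plus 3 SD, cut at about 16% in these data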;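 also: peak over basal fluorescence ratio within a 140 s kinetic read after compound addition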
M1 PAM: human CHRM1 positive allosteric modulation | P11229 | hit rate 0.088% among 360,000 | CHO-K1 hM1, Fluo-8 calcium fluorescence, ACh EC20; 0% = ACh EC20, 100% = maximal ACh | activation, % at 3 µM | AID 588819; in the data active = activation above about 19%, passing the limit was not always enough
Numbers stand for hits; – = inactive; · = no result given.

SMILES | CHO-K1 Ca PAM | CHRM1 antagonist | CHO-K1 Ca ag | CHO-K1 Ca antag | M1 ag | M1 PAM
COc1ccc(NC(=O)Nc2ccc(CC(=O)O)cc2)cc1 | – | – | – | – | – | –
CCCn1nc(C(=O)Nc2cccc(S(=O)(=O)N(C)c3ccccc3)c2)c2ccccc2c1=O | – | – | – | – | – | –
O=c1c2c3c(sc2nc2n1CCCCC2)CCCCC3 | – | – | – | – | – | –
CN(C)CCOCCOc1ccccc1-c1ccccc1 | – | – | – | – | – | –
O=S(=O)(c1cnccc1N1CCN(CCO)CC1)N1CCCC1 | – | – | – | – | – | –
CCOc1ccc(CCNC(=O)COC(=O)C2=NNC(=O)CC2)cc1OCC | – | – | – | – | – | –
COc1cc(/C=C2/SC(=S)N(CC3CCCO3)C2=O)ccc1O (centres undefined) | – | – | 18.0 | – | – | –
CCOC(=O)C1=C(COC(=O)/C=C/c2ccccc2F)NC(=O)NC1C (centres undefined) | – | 27 | – | – | – | –
O=C(Nc1ccc(Cc2nc3ccccc3s2)cc1)c1ccncc1 | – | – | – | – | – | –
COc1ccc(NS(=O)(=O)c2ccc3c(c2)N(C(C)=O)CCS3)cc1 | – | – | 16.9 | – | – | –
Cc1ccc(C(C(=O)NCc2ccc(F)cc2)N(Cc2ccco2)C(=O)c2snc(C(N)=O)c2N)o1 (centres undefined) | – | 35 | – | – | – | –
Brc1cccc(OCCCCN2CCCCC2)c1 | – | 78 | – | – | – | –
OCCNc1nc2nonc2nc1NCCO | – | – | – | – | – | –
CC#CC[N+](C)(C)CCCCCCCCCC | – | 57 | – | – | – | –
CC(C)(C)OC(=O)N1CCC(C(=O)Nc2cccc(C(=O)NCc3ccccc3)c2)CC1 | – | – | – | – | – | –
Cc1ccc2c3c(cccc13)-c1ccccc1C2=O | – | – | – | – | – | –
CN(C)CCCOC(=O)C1c2ccccc2Oc2ccccc21 | – | 97 | – | – | – | –
CCOC(=O)CCCCCC(=O)Nc1ccc2c(c1)C(=O)N([C@H](C)CO)C[C@H](C)[C@@H](CN(C)S(C)(=O)=O)OCCCC[C@@H](C)O2 | – | – | – | – | – | –
CC1CC(C)CN(S(=O)(=O)CCNC(=O)c2ccc3c(c2)OCO3)C1 (centres undefined) | – | – | – | – | – | –
Cc1nc2c(nnn2Cc2ccccc2)c(=O)[nH]1 | – | – | – | 25.3 | – | –
CCN(CC)S(=O)(=O)c1cccc(NC(=O)/C=C/c2cccc([N+](=O)[O-])c2)c1 | – | – | 16 | – | – | –
CCN(CC)CCCNC(=O)C1CCC(CNS(=O)(=O)c2ccc(Cl)cc2)CC1 (centres undefined) | – | – | – | – | – | –
O=C(c1cc(Br)c(Br)s1)N1CCN(c2ccccn2)CC1 | – | 39 | – | – | – | –
CC(OC(=O)CNC(=O)c1ccc(Br)cc1)C(=O)NC1CCCCC1C (centres undefined) | – | – | – | – | – | –
CC(C)NC(=O)C1(C)CCN1C(=O)C1(c2ccccc2)CC1 (centres undefined) | – | – | – | – | – | –
SMILES | CHO-K1 Ca PAM | CHRM1 antagonist | CHO-K1 Ca ag | CHO-K1 Ca antag | M1 ag | M1 PAM
COc1ccc(N2CCN(C(=O)CSc3nnc4n3C(C)(C)Cc3ccccc3-4)CC2)cc1 | – | – | – | – | – | –
CCOC(=O)C1CCN(C(=O)CCNS(=O)(=O)c2ccc3c(c2)CCN3C(=O)CC)CC1 | – | – | – | 58 | – | –
Cc1cccc(NC(=O)c2nc[nH]c2C(=O)N(C)Cc2ccccc2)c1 | – | – | – | – | – | –
CC(=O)N1CCCC(c2cc(C(=O)Nc3ccccc3)no2)C1 (centres undefined) | – | – | – | 34 | – | –
CCOC(=O)CNC(=O)CNC(=O)c1nn(-c2ccc(OC)c(Cl)c2)c(=O)c2ccccc12 | – | – | – | 26 | – | –
COc1ccccc1C(=O)Nc1nc(-c2ccc(S(=O)(=O)N3CCOCC3)cc2)cs1 | – | 56.8 | – | – | – | –
OC(CSc1ccccc1)CN1CCN(c2cccc(Cl)c2)CC1 (centres undefined) | – | – | – | – | 25 | –
CCOC(=O)N1CCC(NCCNC(=O)c2ccccc2Cl)CC1 | – | 38.2 | – | – | 43.4 | –
CN(C)CCCC(C)(O)C(C)(C)c1ccccc1 (centres undefined) | – | – | – | – | – | –
CSc1ccccc1OCc1cc(C(=O)N2CCC(c3ccncc3)CC2)no1 | – | 41 | – | – | – | –
CN(C)C(CNC(=O)c1ccc(Cl)c(S(=O)(=O)N2CCCCCC2)c1)c1ccccc1 (centres undefined) | – | 51.9 | – | – | – | –
Cc1cc(/C=C2\C(=N)N3N=C(c4ccco4)SC3=NC2=O)c(C)n1Cc1ccccc1 | – | 52 | – | – | 42 | –
CC(=O)Nc1ccc(S(=O)(=O)NC(C)C(=O)OCC(=O)Nc2ccc(F)cc2Cl)cc1 (centres undefined) | – | – | – | – | – | –
COc1ccc(NC(=O)CN(C)C(=O)c2cccc(S(=O)(=O)N3CCN(Cc4ccccc4)CC3)c2)cc1 | – | – | – | – | – | –
CSCCC(NS(=O)(=O)c1cccc(C(F)(F)F)c1)C(=O)N(C)Cc1ccc2c(c1)OCCO2 (centres undefined) | – | 38 | – | – | – | –
COc1ccc2[nH]c3c(=O)n(N)c(=O)[nH]c3c2c1 | – | – | – | – | – | –
CCOC(=O)c1c(C)oc2ccc(NS(=O)(=O)c3ccc(C(=O)O)cc3)cc12 | – | – | – | – | – | –
O=C(Nc1ccc(N2CCOCC2)cc1)c1cccc(S(=O)(=O)N2CCCCCC2)c1 | – | – | – | – | – | –
O=C(CN1CCN(Cc2ccccc2)CC1)Nc1cccc(C(F)(F)F)c1 | – | – | – | 25.6 | – | –
CCOC(=O)N1CCN(C(=O)CCS(=O)(=O)c2ccc(Br)s2)CC1 | – | – | – | 27.4 | – | –
CC(=O)c1c(C)[nH]c(C(=O)CN2CCN(S(=O)(=O)c3ccccc3[N+](=O)[O-])CC2)c1C | – | – | 18.6 | – | – | –
CC(C)Sc1nc2sccc2c(=O)n1-c1ccccc1 | – | – | – | – | – | –
Cc1cc(OCC(O)CN2CCc3ccccc3C2)cc(C(C)C)c1 (centres undefined) | – | 32 | – | – | – | –
S=C(Nc1cc(Cl)cc(Cl)c1)NC1CCN(Cc2ccccc2)CC1 | – | – | 17.1 | 25.2 | – | –
Cc1cc(=O)[nH]c(SCC(=O)N2CCCCC2)n1 | – | – | – | – | – | –
CNCCCCOc1ccccc1-c1ccccc1 | – | 37 | – | – | – | –
Clc1cccc(Cl)c1CSc1nnc(-c2ccncc2)s1 | – | 43 | – | – | 60 | –
O=C(Cc1ccc([N+](=O)[O-])cc1)N/N=C/c1ccccc1F | – | – | – | – | – | –
